From PubChem BioAssay
The list is not random: actives were taken first. Their share in the collection is about 6.5%.
Vaccinia Venus – inhibitors of vaccinia virus (Venus reporter); Vaccinia virus Venus reporter expression, fluorescence; Potency, µM (doses to about 36.5 µM), inactives show at the top dose activity change, negative = inhibition, most hits filed as inhibitors; 330,000 tested, 0.46% active; AID 720580; calls by dose curve; tested in A549 cells; note: potency is the fitted concentration of half-maximal effect; nearly all actives have a fitted effect of over 30% in size
LASV entry inh – blocks Lassa virus binding to or entry into cells | Lassa virus pseudotype entry inhibition, cell reporter | 300,000 tested, 1.2% active | Potency, µM (titrated, usually from 37.9 µM), inactives show top-dose activity change, negative = inhibition, usual class: inhibitors; calls by dose curve; tested in HEK293 cells; note: potency is the fitted concentration of half-maximal effect; nearly all actives have a fitted effect of over 50% in size
Vaccinia mCherry – vaccinia inhibition (mCherry reporter); Vaccinia virus mCherry reporter infection, fluorescence; Potency, µM (series often up to 36.5 µM), inactives show at the top dose activity change, negative = inhibition, usual class: inhibitors; AID 720579; 310,000 tested, 0.63% active; calls by dose curve; tested in A549 cells; note: potency is the fitted concentration of half-maximal effect; nearly all actives have a fitted effect of over 35% in size
FMDV antiviral – antivirals against foot and mouth disease virus; FMDV antiviral cell-based qHTS; Potency, µM (doses to about 57.9 µM), for inactives: at the top dose activity change, negative = inhibition, actives largely listed as inhibitors; 410,000 tested, 1.2% active; AID 1159524; calls by dose curve; tested in HEK293T cells; note: read-out not given here; potency is the fitted concentration of half-maximal effect; nearly all actives have a fitted effect of over 45% in size
MARV entry inh – blocks Marburg virus binding to or entry into cells | Marburg virus pseudotyped entry inhibition, cell reporter | Potency, µM (titrated, usually from 37.8 µM), without a hit: at the top dose activity change, negative = inhibition, most hits filed as inhibitors | 300,000 tested, 1.8% active | AID 540276; calls by dose curve; tested in HEK293 cells; note: potency is the fitted concentration of half-maximal effect
HCMV inh – human cytomegalovirus inhibition; activity change, negative = inhibition, % at 57.5 µM; 410,000 tested, 4.5% active; AID 1259415; HFF cells, HCMV-luciferase reporter, 72 h; stronger effect = lower value; in the data active = activity change below about -60%; inconclusive = no clear call, values can overlap the other calls; inactive = above about -39%
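Inhibition of viral replication was scored as loss of reporter luminescence in HFFs infected with HCMV-luciferase (MOI 1 PFU/cell) for 72 h; compounds tested at 2 doses, normalized to buffer and Salinomycin controls.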
The depositor's hits bear a star; i = inactive; ? = inconclusive; nt = not tested or not shown; ! = repeats disagree; [ ] = dose if it differs, or a comment. % is set by controls: 0 for no effect and ±100 for the full control effect.

SMILES	Vaccinia Venus	LASV entry inh	Vaccinia mCherry	FMDV antiviral	MARV entry inh	HCMV inh
Cc1cccc(Nc2cc3[nH]c(-c4ccccc4)cc3cn2)c1	nt	nt	nt	nt	nt	-22
CC(=O)Nc1ccc2nc(SCCOc3ccccc3Cl)sc2c1	-20%	-12%[46.1 µM]	?	10%	?	-80*
Cc1ccc(CSCCNC(=O)c2ccc(N(C)S(=O)(=O)c3ccccc3)cc2)cc1	?	?	nt	-28%	?	-12
Cc1ccc2nc(SCC(=O)Nc3cc([N+](=O)[O-])ccc3F)[nH]c2c1	-25%	-1%	i	-30%	-10%	-91*
Cc1cc(Cl)c(OCCOCCN2CCCC(C)C2)c(Br)c1 (centres undefined)	-18%	13µM*	-16%	-16%	?	41
Cc1ccc(C)c(NC(=O)COC(=O)c2cccc3c2C(=O)c2ccccc2C3=O)c1	-28%	?	-10%	?	?	?
Cc1cc(Cl)ccc1OCCSc1nnc(-c2cccs2)o1	7%	-2%[46.1 µM]	5%	1%	-6%[46.1 µM]	-12
COc1cccc(CNc2nc3cc(-c4ccccc4)sc3c(=O)n2C)c1	-20%	nt	i	0%	nt	-65*
N#CC1c2ccccc2C=CN1C(=O)N(c1ccccc1)c1ccccc1 (centres undefined)	-29%	?	?	32µM*	?	-15
Cc1ccc2oc(=O)c3cc(C(=O)Nc4ccccc4C(N)=O)sc3c2c1	1%	2%[46.1 µM]	-5%	12%	12%[46.1 µM]	6
Cc1ccc(OCCN2CCN(C(=O)CCC(=O)Nc3nnc(C)s3)CC2)cc1	-5%	-14%	-15%	?	-3%[46.1 µM]	-101*
CCCN1C(=O)c2[nH]nc(-c3ccccc3O)c2C1c1ccc(OCc2ccccc2)c(OC)c1 (centres undefined)	-26%	?	?	?	-21%[46.1 µM]	-84*
CC(C)Oc1ccc(Nc2cc3[nH]c(-c4cccc(F)c4)cc3cn2)cc1	nt	nt	nt	nt	nt	-30
CC(C)(C)c1ccc(C(=O)NCCOc2ccccc2F)cc1	-19%	?	-12%	35µM*	?	-69*
N[C@@H](Cc1ccc(O)c(O)c1)C(=O)O	-11%	?	-12%	14%	16µM*!	?
CC(C)CC(=O)Nc1nnc(SCC(=O)Nc2nccs2)s1	-7%	-4%	-22%	-11%	27%	-63*
Cc1ccc(C(=O)NC(=S)/C=C2\N(C)c3ccccc3C2(C)C)cc1	nt	nt	nt	-27%	-2%	-68*
COc1ccc(CN(C)C(=O)c2ccc3ccccc3n2)cc1F	13%	?	-8%	-5%	9%[46.1 µM]	0
CC(=O)c1cccc(NS(=O)(=O)c2c(C(=O)N3CCOCC3)c(C)n(C)c2C)c1	-14%	0%[46.1 µM]	i	60%	13%[46.1 µM]	-31
O=c1cc(-c2ccncc2)oc2c1ccc1ccccc12	4%	0%	-12%	-27%	?	-79*
COc1ccc(C(=O)C2CCN(CC(=O)Nc3ccccc3F)CC2)cc1	-6%	23%[46.1 µM]	-29%	-28%	-14%[46.1 µM]	-2
Cn1ncc([N+](=O)[O-])c1C(=O)Nc1nccs1	3%	16%	-13%	-6%	0%	-64*
Cc1ccc2c(C)ccnc2c1	-8%	nt	-18%	nt	nt	nt
CC(=O)N1CCC2(CC1)CN(c1ccncc1)C2	nt	nt	nt	-5%	nt	nt
Cc1ccc2nc3sc(C(=O)N4CCOCC4)c(N)c3cc2c1	-12%	?	?	10µM*	0.41µM*	-69*
SMILES	Vaccinia Venus	LASV entry inh	Vaccinia mCherry	FMDV antiviral	MARV entry inh	HCMV inh
COc1cc(=O)n2c(c1C(=O)NCc1ccco1)CCN(Cc1cccc(C)n1)CC2	1%	nt	-10%	-3%	nt	nt
C=Cc1ccc(Cn2c(=O)n(-c3ccc(C)cc3)c(=O)c3c2c2cc(OC)ccc2n3C)cc1	-18%	?	-22%	-7%	nt	-14
Cc1oc(-c2ccccc2NC(=O)C2CCC2)nc1CNC(=O)c1c(F)ccc(F)c1F	9%	nt	-11%	-8%	nt	nt
C[C@@H](C(=O)NCc1ccccc1)[C@@H]1C[C@@]1(C)[C@@H](NC(=O)OCc1ccccc1)c1ccccc1	-30%	7.3µM*	?	-5%	-62%	-30
CCOc1ccc(N2CC(c3nc4ccccc4n3CCOc3ccccc3)CC2=O)cc1 (centres undefined)	-6%	5%[46.1 µM]	-1%	-13%	?	8
O=C(CCN1C(=O)/C(=C/c2ccccc2)SC1=S)N1CCCCCC1	5%	?	i	-26%	-11%[46.1 µM]	-97*
